This is a sample that favours compounds with a hit; in the whole collection about 11% have one here.
VDR inhibitor – vitamin D3 receptor (human) inhibition. P11473. VDR-SRC2-3 peptide fluorescence polarization, 2 h. Potency, µM, inactives show max response, negative = inhibition, hits mostly inhibitors. 400,000 tested, 0.93% active; also: % is scaled to controls: 0 for no effect and ±100 for the full control effect
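Signal is fluorescence polarization, reporting how far test compounds block the interaction of VDR with the SRC2-3 coregulator peptide after a 2 h room-temperature incubation.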
BAZ2B block – BAZ2B (human) inhibition. Q9UIF8. AlphaScreen BAZ2B-H3K14Ac peptide displacement. Potency, µM (series often up to 114 µM), for inactives: at the top dose activity change, negative = inhibition, actives largely listed as inhibitors. 360,000 tested, 4.4% active; also: % is scaled to controls: 0 for no effect and ±100 for the full control effect; nearly all actives have a fitted effect of over 60% in size
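Protein-peptide AlphaScreen: BAZ2B 50 nM, b-H3K14Ac 50 nM, 1x PBS pH 7.4 + 0.01% Tween-20. Preincubation 30 min RT; cpd 30 min RT (top 110 uM); beads 20 min RT, light-protected.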
G9a block – blocks human histone lysine methyltransferase G9a | Potency, µM (highest dose often 102 µM), for inactives: at the top dose activity, negative = inhibition, actives largely listed as inhibitors | 350,000 tested, 8.8% active | AID 504332 | G9a H3K9 monomethylation, AlphaScreen, 2 h; also: % is scaled to controls: 0 for no effect and ±100 for the full control effect; nearly all actives have a fitted effect of over 75% in size
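Methyltransferase reactions run at room temperature for 2 h (20 nM enzyme, 500 nM biotin-H3K9 peptide, 20 uM SAM) after a 15 min compound preincubation; product detected by AlphaScreen beads and anti-H3K9me1 antibody.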
HP1b binding inh – blocks HP1-beta chromodomain binding to methylated histone tails. P83916. AlphaScreen HP1-beta / biotin-H3K9me3 peptide binding. Potency, µM (titrated, usually from 114 µM), inactives show at the top dose activity change, negative = inhibition, most hits filed as inhibitors. 390,000 tested, 0.56% active. AID 540317; also: nearly all actives have a fitted effect of over 70% in size
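AlphaScreen: HP1-beta (50 nM) preformed 30 min with biotin-H3(1-18)K9me3 peptide (50 nM) in PBS pH 7.4, 0.01% Tween-20. Compound added for 30 min at RT, then streptavidin donor/nickel chelate acceptor beads (10 ug/mL) for 30 min.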
JMJD2A Tudor – inhibitors of human JMJD2A Tudor domain. Potency, µM (highest dose often 114 µM), for the others: top-dose activity change, negative = inhibition, actives largely listed as inhibitors. O75164. 390,000 tested, 4.4% active. AlphaScreen JMJD2A-Tudor / H3K4me3 peptide binding; also: % is scaled to controls: 0 for no effect and ±100 for the full control effect; nearly all actives have a fitted effect of over 50% in size
PLK1 PBD block – PLK1 (human) polo-box domain binding inhibition; P53350; Plk1 PBD binding of FITC phosphopeptide, fluorescence polarization; Potency, µM, inactives show max response, negative = inhibition, hits mostly inhibitors; 360,000 tested, 2.8% active; also: series mostly up to about 57 µM; % is scaled to controls: 0 for no effect and ±100 for the full control effect; nearly all actives have a fitted effect of over 65% in size
Starred values were filed as active, the others as inactive; [ ] = remark or other dose. Calls follow the shape of the dose curve; as a rule, active = well fitted curve in the direction sought with a large enough effect; inconclusive = small, poorly fitted or top-dose-only effect, or another doubt; inactive = no such curve, though single readings can be large; an effect the other way counts as inactive or inconclusive. Potency is read from the fitted curve at half-maximal effect.

How did Cc1nn(C)c2c1c(C(F)(F)F)cc(=O)n2CC(=O)N1CCCCC1 do in these assays?
VDR inhibitor: 17%; BAZ2B block: -15%; G9a block: 1%[59 µM]; HP1b binding inh: 8%; JMJD2A Tudor: 2%

How did CC(=O)NC1=NN(C(C)=O)C(c2sccc2C)S1 (configuration not stated) do in these assays?
VDR inhibitor: -5%; BAZ2B block: 2%; G9a block: 7%; HP1b binding inh: 16%; JMJD2A Tudor: -11%; PLK1 PBD block: -10%

How did CCc1nnc(N/N=C/c2cc(C)c(C)cc2C)n1N do in these assays?
VDR inhibitor: 4%; BAZ2B block: 1%; G9a block: 79µM*; HP1b binding inh: 40%; JMJD2A Tudor: -12%; PLK1 PBD block: -5%

How did Cc1cc(N)ccc1N=Nc1c(C)n(C)n(-c2ccccc2)c1=O do in these assays?
VDR inhibitor: -14%; BAZ2B block: -9%; G9a block: 17%[59 µM]; HP1b binding inh: 5%; JMJD2A Tudor: inconclusive; PLK1 PBD block: -14%

How did COc1nc(=O)n(C2CCCO2)cc1C (configuration not stated) do in these assays?
VDR inhibitor: -2%; HP1b binding inh: 33%; JMJD2A Tudor: -11%; PLK1 PBD block: -8%

What do the screens show for `Cc1ccc(S(=O)(=O)c2nc(-c3ccco3)oc2SCc2ccc(F)cc2)cc1`?
VDR inhibitor: 4%; BAZ2B block: -13%; G9a block: inconclusive; HP1b binding inh: 18%; JMJD2A Tudor: -9%

How did O=C(NCc1n[nH]c(=S)n1-c1ccc(Br)cc1)c1ccc(S(=O)(=O)N2CCCC2)cc1 do in these assays?
VDR inhibitor: 8%; BAZ2B block: -35%; G9a block: 2.5µM*; HP1b binding inh: 23%; JMJD2A Tudor: -32%; PLK1 PBD block: -4%

How did CCCc1nn2c(=O)cc(COC(=O)c3ccccc3NC(=O)C3CCCCC3)nc2s1 do in these assays?
VDR inhibitor: 6%; BAZ2B block: -7%; G9a block: inconclusive; HP1b binding inh: -15%; JMJD2A Tudor: -29%

What do the screens show for `O=C(c1cc2ccccc2cc1O)N1CCCC(C(F)(F)F)C1` (configuration not stated)?
VDR inhibitor: 21%; BAZ2B block: 79µM*; HP1b binding inh: 26%; JMJD2A Tudor: -15%; PLK1 PBD block: -18%

How did COc1ccc(NCc2cc3cc4c(cc3n(CC(=O)Nc3ccc(C)cc3)c2=O)OCO4)cc1 do in these assays?
VDR inhibitor: 4%; BAZ2B block: -19%; G9a block: -41%[59 µM]; HP1b binding inh: 5%; JMJD2A Tudor: -30%

What do the screens show for `O=C(COC(=O)C1CCN(c2ccc(C(F)(F)F)cn2)CC1)Nc1ccc(F)cc1[N+](=O)[O-]`?
VDR inhibitor: -1%; BAZ2B block: inconclusive; G9a block: 11µM*; HP1b binding inh: inconclusive; JMJD2A Tudor: inconclusive; PLK1 PBD block: -10%

How did Cc1ccc(C(NC(=O)N2CCOCC2)C(Cl)(Cl)Cl)cc1F (configuration not stated) do in these assays?
VDR inhibitor: -6%; BAZ2B block: -3%; G9a block: -13%; HP1b binding inh: 12%; JMJD2A Tudor: -17%; PLK1 PBD block: 27µM*

How did O=P(O)(O)OP(=O)(O)O do in these assays?
VDR inhibitor: -12%; G9a block: inconclusive

How did O=C(Nc1ccc2c(c1)OCO2)c1c[nH]c(=O)n(-c2ccc(F)cc2)c1=O do in these assays?
VDR inhibitor: 7%; BAZ2B block: 35µM*; G9a block: 56µM*; HP1b binding inh: -32%; JMJD2A Tudor: inconclusive; PLK1 PBD block: -13%

What do the screens show for `O=C(O)c1ccc(NC(=S)NC(=O)c2ccc(-c3ccccc3)cc2)cc1`?
VDR inhibitor: -6%; BAZ2B block: inconclusive; G9a block: 18µM*; HP1b binding inh: inconclusive; JMJD2A Tudor: inconclusive; PLK1 PBD block: inconclusive

How did COC(=O)CSc1nnc(CNC(=O)Cc2ccccc2)n1-c1ccccc1OC do in these assays?
VDR inhibitor: -21%; BAZ2B block: 3%; G9a block: 11%; HP1b binding inh: 34%; JMJD2A Tudor: -13%; PLK1 PBD block: -9%

How did CCS(=O)(=O)c1cccc(C(=O)N2CCN(c3nc4c(C)ccc(Cl)c4s3)CC2)c1 do in these assays?
VDR inhibitor: 6%; BAZ2B block: -38%; G9a block: -18%[59 µM]; HP1b binding inh: 22%; JMJD2A Tudor: -29%

Screens deposited in PubChem BioAssay by National Center for Advancing Translational Sciences (NCATS).
